B1: 65775431_65775551_264_CDS_ENSG00000116675_ENST00000371069|human|control|control (ssRNA)
RNA: GGGAGUUCUACAGUCCGACGAUCCACUCUCUGCUUGCCGCCAACCCCGCCGCUUCCCGCACUUAAGUCCCCGUUACUGUCCACCAGCUGCAAAGAUUCAUAACCAUCGUUGCUGGUCUUUUUCCGGUAGCUCCCGAGGAGGCUCAACAGAGGAUUGAGCAUCA
B2: chr4:42581876:42581877:-_ENSG00000124406_ENST00000264449|hu_hu|FALSE|FALSE (ssRNA)
RNA: GGGAGUUCUACAGUCCGACGAUCGCCACCAUAGUUUAGAUUGAGAUACCAGUCUUUUCCAGAAUGCCUUCGAUUCCAAAUGGCUGAGCCCACAGAACAGACAAGAGACAUGGCAAUUAAGAUACAAAAUAAAAUCAAAAUUUGCAACAGAGGAUUGAGCAUCA
B3: chr21:34924512:34924513:+_ENSG00000159140_ENST00000381679|hu_mus|motif|central (ssRNA)
RNA: GGGAGUUCUACAGUCCGACGAUCAGAUGACAUCAUGGAACGUUCUGCAGCAUAGGACAUCAUCAUAGAACGUCUAGAUGCGGACAUCAAGGGUCUAGGUGCUAACCUGUAUGGCCUAGGUGCUAUCCUAUAGGACCUGGGUGCCAACAGAGGAUUGAGCAUCA
B4: 122452171_122453414_3711_CDS_ENSMUSG00000034602_ENSMUST00000073792|mouse|control|control (ssRNA)
RNA: GGGAGUUCUACAGUCCGACGAUCUCGGUCCAGUAGAUGAAAGAGUACCUUCCAAAUAACGGUGUGCCAGGUGGAGUGCUGCAGCAGGGUCCCGUGCGCUCCGAUCGUGGAGAACAGGGUCUGCCCUGCGCUCUUCCUCACGGCCAACAGAGGAUUGAGCAUCA
B5: chr17:56552419:56552420:-_ENSMUSG00000013236_ENSMUST00000086828|mus_mus|mus_mus_mus_hu_False|48_48 (ssRNA)
RNA: GGGAGUUCUACAGUCCGACGAUCAAAAAAUACACUAUUUAAAAAAAAUGAAAUGUCACGGGAUACAGUUACACUGAGAGUUUUAAAAAAAAAUAAGAUUCUGGUCCCAGCCCAGUGUCCCCAGGCUGCAGAGCGGGGAGGAGCCAACAGAGGAUUGAGCAUCA
B6: chr17:56552419:56552420:-_ENSMUSG00000013236_ENSMUST00000086828|mus_mus|mus_mus_mus_hu_False|48_98 (ssRNA)
RNA: B5 RNA with U38A, U39A
B7: chr17:56552419:56552420:-_ENSMUSG00000013236_ENSMUST00000086828|mus_mus|mus_mus_mus_hu_False|48_58 (ssRNA)
RNA: B5 RNA with G77C, G79C, U81A
B8: chr17:56552419:56552420:-_ENSMUSG00000013236_ENSMUST00000086828|mus_mus|mus_mus_mus_hu_False|1_48 (ssRNA)
RNA: B5 RNA with A138C, G139A, C143G
B9: 35626089_35772405_348_CDS_ENSG00000108100_ENST00000265375|human|control|control (ssRNA)
RNA: GGGAGUUCUACAGUCCGACGAUCGUCCGUCUGAGAUUUACUGAGGAAUAUUGUGCUGGCCCGAGGAUGAUCUGAAGGAUUGAAUUCCAUGUUCAAAUCGUCUAUGUUCUCCCGGUCGCUGAUGUGCUGCAGGUUGCAGCCCGUCAACAGAGGAUUGAGCAUCA
B10: chr2:216981417:216981418:+_ENSG00000079246_ENST00000392132|hu_hu|hu_hu_hu_mus_True|18_98 (ssRNA)
RNA: GGGAGUUCUACAGUCCGACGAUCCUGAUACUGGUCCCCACCAGAAAGGGCAUUAUCAGUGCCAUCUGUGCCAUAGAGGACUAACGCAAUCUCAUCUUUGCUCUCCGAAAAUACCUGUCGCUGUACAAACAUAGUCAUCACUUUCAACAGAGGAUUGAGCAUCA
B11: chr11:48616917:48616918:+_ENSMUSG00000020372_ENSMUST00000020640|mus_mus|FALSE|FALSE (ssRNA)
RNA: GGGAGUUCUACAGUCCGACGAUCGACGAUGAUAGGGUUGCUGCUGUUCGGGGAGAAGCGGACACAAGACACCCAUUCUGAAUGACUCUCAUCCUGGACCGUGUACUUGCAGACACCCAGAGUAUUCCAUAACUUUAUGGUCUUCAACAGAGGAUUGAGCAUCA
B12: 23240013_23240133_1240_CDS_ENSG00000136243_ENST00000258742|human|control|control (ssRNA)
RNA: GGGAGUUCUACAGUCCGACGAUCACUACCAAAACCAGCCACAGAACUGCCACCUCCAAAGGCUGGGGCCACUGGAGCUCUGACAGGACCUGUUGCCAAGGAAGCUGGAAGUCCUGAAAAUCCAGGUGAUCCAAAACUGGAAGCCAACAGAGGAUUGAGCAUCA
B13: chr15:81680702:81680703:-_ENSMUSG00000048546_ENSMUST00000050467|mus_mus|motif|central (ssRNA)
RNA: GGGAGUUCUACAGUCCGACGAUCGAGAGAGAGUUGAGGCUAGGGCCAGACUUAUUUGGGUGGCAGGCCCUGAGAAGACAGCGGGGUUGGGGGUUGUGGACACGGGGGUGGAGGGUGGGGGGGUGUCAGCCUCUCCCUGUUUCACAACAGAGGAUUGAGCAUCA
B14: chr6:43255143:43255144:+_ENSG00000146216_ENST00000259750|hu_mus|FALSE|FALSE (ssRNA)
RNA: GGGAGUUCUACAGUCCGACGAUCUCCUAGGCCUCCCCUUCUUUCAAUCUCCAAACCUGGGUGUUGUUGGUCCUACGGCAGAAGGGAGACUGAGGGGGGCACCUACACUCACAGUUAGGUUGGUGGCAAGGGGCAGGCCCAGGGCAACAGAGGAUUGAGCAUCA
B15: 34053828_34053948_230_3pUTR_ENSMUSG00000051390_ENSMUST00000053429|mouse|control|control (ssRNA)
RNA: GGGAGUUCUACAGUCCGACGAUCUGGUCACCUCAGGGAAGGACACGUGUACCACUGCAGCUGCCGGCAGAGGCAGUGGCGGUGGAGCCAGUGACAGAGGCAGUGGGAGUGUGGCCCCACUGGGUGACAGAGCAGACGGCUCCACAACAGAGGAUUGAGCAUCA
B16: chr22:32879901:32879902:+_ENSG00000100225_ENST00000397426|hu_mus|hu_hu_hu_mus_False|78_78 (ssRNA)
RNA: GGGAGUUCUACAGUCCGACGAUCCUCUUCCAUACUCAUGGCAUCCUGAAUUGACUCAGCUUCAAAAUUUUGACUAGGCCCUUCCAUACUGUCAUCAGUCCAGGCAUCAAAUGGGGUGGCCUGUCCUUGGGAUGAAUCAGUCCCCAACAGAGGAUUGAGCAUCA
B17: chr14:66974463:66974464:+_ENSMUSG00000022044_ENSMUST00000074523|mus_hu|mus_mus_mus_hu_False|88_88 (ssRNA)
RNA: GGGAGUUCUACAGUCCGACGAUCUUGUAGGACGACUUAUUCAGGGGAUCAGACAAGAAGCAGGAGCAGAACAAGGACACCAGCGGGAGCUCCUUCAUCUUCUCUUUGUAGGCAGCAAGGGUCAUGUUUCUGGGAUCUGGUGGCCAACAGAGGAUUGAGCAUCA
B18: chr14:67424093:67424094:-_ENSMUSG00000022048_ENSMUST00000022629|mus_hu|FALSE|FALSE (ssRNA)
RNA: GGGAGUUCUACAGUCCGACGAUCGAGAGACGGGGUGUGGGGCCCCAAGGGGGACCCCAUGAACUGGCUGCUCCACAGUAACUAUCACAGGCUCUUAAAAAAAAAAACAAAAAAAAAAAAAGGAAGGAAGAAAGAAGUCUCAGACAACAGAGGAUUGAGCAUCA
B19: 157127611_157127731_2631_3pUTR_ENSMUSG00000026469_ENSMUST00000027741|mouse|control|control (ssRNA)
RNA: GGGAGUUCUACAGUCCGACGAUCAUUAAAAGUAGCUUUGUGGAGGAGGUGCUGCUCCAAGCUGCACUUUCCCUGCAAGUGCUGCCAGUGUCUCUGCACUGGCUAUGAAGGAAGGGAAAAACUCUCCAUAGAAACUGACAGAAACAACAGAGGAUUGAGCAUCA
B20: chr14:67424093:67424094:-_ENSMUSG00000022048_ENSMUST00000022629|mus_hu|motif|central (ssRNA)
RNA: B18 RNA with U82G, A83G
B21: chr7:143080189:143080190:+_ENSG00000159840_ENST00000392910|hu_hu|FALSE|FALSE (ssRNA)
RNA: GGGAGUUCUACAGUCCGACGAUCUGGGGCUCCAGGACUGAACUUGGAAGCCACAGGAGUAAACUUAGGAGUCACUGGAGAAAACUUAGGGGCUGGAGCCGGAGAUGAGGCUGGGGGCCCUCGGGGCUGGGUGUUAGCCAAAGACAACAGAGGAUUGAGCAUCA
B22: chr8:73282188:73282189:+_ENSMUSG00000031840_ENSMUST00000034301|mus_hu|FALSE|FALSE (ssRNA)
RNA: GGGAGUUCUACAGUCCGACGAUCUAGGGUGUCAUCUGGCCCCUCUUCACAACUGACAACUGUGGAUGGGGGUGAAUUUUAAAAAAAGGCGGGGGGGGGGGGUUCAGGAGGGUGAGCGGUGAGUUCACGGGGCCACGAGACACCCAACAGAGGAUUGAGCAUCA
B23: chrX:71549400:71549401:+_ENSMUSG00000019087_ENSMUST00000019231|mus_hu|mus_mus_mus_hu_False|28_68 (ssRNA)
RNA: GGGAGUUCUACAGUCCGACGAUCGCAGUAGGAAGAGGGAAGCUCUUCAGUCCAGUGCGCUGCAGGGAGAAACAUGAACAACACGGACACCGUCCCACCCUCAACCCUCUCAGGUGUACAGGGUCACACAAUCUGGGUCAAAGACAACAGAGGAUUGAGCAUCA

Changes are numbered by the printed parent chain. Whole data set: some 24,000 sequences, median “enrichment r” near 0.99, cut for the highest 2% near 3.7. Many of the other results were omitted from the sample, so the highest values are more common in it than they were.

The assay deals with T1, UNK ZnF1-3 (human, UniProt Q9C0B0 31-174).
T1 sequence: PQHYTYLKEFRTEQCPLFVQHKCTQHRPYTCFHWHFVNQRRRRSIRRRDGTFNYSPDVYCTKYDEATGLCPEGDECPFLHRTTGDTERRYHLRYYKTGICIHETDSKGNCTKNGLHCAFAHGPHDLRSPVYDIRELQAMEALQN
As to the kind of experiment: nsRBNS (natural sequence RNA bind-n-seq); RBNS binding buffer (assumed for nsRBNS): 25 mM Tris pH 7.5, 150 mM KCl, 3 mM MgCl2, 0.01% Triton X-100, 500 ug/ml BSA, 20 U/ml SUPERase-In, 4 C; UNK is unkempt and MSI1 is Musashi-1; names of the RNAs are library labels; protein concentration not given here; high values mean tight binding.
B1 came in with a binding signal of 0.845 enrichment R.

On to B2, for which the binding signal is 3.52 enrichment R.

Turning to B3, the binding signal was 0.683 enrichment R.

Take B4: the binding signal was 0.594 enrichment R.

On to B5, for which the binding signal came to 7.18 enrichment R.

Consider B6, for which the binding signal amounted to 11.1 enrichment R.

Regarding B7, the binding signal amounted to 8.56 enrichment R.

Molecule B8 came in with a binding signal of 3.79 enrichment R.

The molecule B9 gave a binding signal of 0.777 enrichment R.

The molecule B10 showed a binding signal of 1.16 enrichment R.

For B11, the binding signal was 0.907 enrichment R.

In turn, B12 registered a binding signal of 1.23 enrichment R.

B13 gave a binding signal of 4.46 enrichment R.

B14 gave a binding signal of 0.766 enrichment R.

Molecule B15 had a binding signal of 0.895 enrichment R.

B16 displayed a binding signal of 1.23 enrichment R.

B17 registered a binding signal of 2 enrichment R.

B18: the binding signal was determined as 20.5 enrichment R.

As for B19, the binding signal turned out to be 0.603 enrichment R.

Molecule B20 returned a binding signal of 7.78 enrichment R.

B21: the binding signal came to 1.45 enrichment R.

B22 showed a binding signal of 4.04 enrichment R.

B23 gave a binding signal of 1.64 enrichment R.

The record behind these values is PMC12136788.
